Assay results reported in ChEMBL document CHEMBL3988442, “University of Dundee, Small-Polar-MMV Screening Library” (2021).
Screen size: about 48,000 compounds; about 13,000 (27%) showed an effect of 50% or more. The list shows a part of the results.

System: Wolbachia pipientis
Test: Anti-Wolbachia Cell-Based Screen
Type: functional
Design: scale not given: in the data most compounds retested in dose-response had high values
Settings: 5 µM

SMILES	Percent Effect [%]
O=C(N[C@@H]1CN(c2ncccn2)C[C@@H]2CCCO[C@@H]21)c1ccncc1.O=C(O)C(F)(F)F.O=C(O)C(F)(F)F	-5.975
Cc1ccc(N2CC[C@@H]3O[C@@H](c4ccncn4)C[C@H]3C2)nn1	17.26
CSC(C)C(=O)N1CCCN(Cc2cnn(C(C)C)c2)CC1 (stereo unspecified)	-3.847
CCN(CC1CCCO1)C(=O)Nc1cccc(Cl)c1OC (stereo unspecified)	103.8
CN1CCCC(C(=O)N2CCC(Oc3ccccn3)CC2)C1 (stereo unspecified)	-2.88
O=C(COC[C@@]12CCC[C@@H]1CN(C1CCCC1)C2)N1CCCC1.O=C(O)C(F)(F)F	93.22
CNC(=O)[C@@]12CCC3(CCN(S(=O)(=O)C4CC4)CC3)[C@@H]1CN(C(C)=O)C2	108
N#Cc1ccc(N2CCC(c3nc(C(F)(F)F)c[nH]3)CC2)nc1	-13.67
CCCn1nc2c(cc1=O)CN(Cc1ccccn1)CC2	-24.61
CCN1C(=O)CC[C@@H]2N(C(=O)CCn3nccc3C)CCCC[C@@]21C	96.02
COc1cc(C(N)=O)c(N(C)S(C)(=O)=O)cc1OC	-14.68
COCCn1cc2c(n1)C(CNCc1ccc(F)cc1)OCC2.O=C(O)C(F)(F)F.O=C(O)C(F)(F)F (stereo unspecified)	10.33
CC(NCC1CCN(CCO)CC1)c1ccc(Cl)cc1 (stereo unspecified)	5.926
CN(Cc1cccnc1)C1CC2(CCN(C(=O)c3cscn3)CC2)C1	-13.69
CC(NS(C)(=O)=O)C(=O)N(C)Cc1csc(-c2ccccc2)n1 (stereo unspecified)	-10.17
COc1ccc2c(c1)CC(C(=O)N(C)CCCc1cnn(C)c1)CO2 (stereo unspecified)	-3.689
COCC(=O)N[C@H](C)c1onc(-c2ccc(OC)cc2)c1C(=O)O	9.623
Cc1ccc(N2CCCC(NCc3ccc(Cl)o3)C2)nn1 (stereo unspecified)	93.48
CC(=O)Nc1ccc(Cl)c(C(=O)N(C)C(C)c2nccs2)c1 (stereo unspecified)	18.16
NC(=O)C1CCN(C(=O)Cc2ccc(Cl)c(Cl)c2)CC1	-1.39
CCCc1ccc(CN2C[C@H]3C(=O)N(CC4CC4)C[C@@]3(C(=O)O)C2)o1	-18.71
Cc1ncnc2c1CCN(C(=O)c1ccncc1F)CC2.O=C(O)C(F)(F)F	-20.75
CCC1CCCCCN1C(=O)c1coc(S(=O)(=O)N(C)C)c1 (stereo unspecified)	15.41
CC(c1cccc(-c2ccc(C(=O)O)cc2Cl)c1)N(C)C (stereo unspecified)	-4.101

SMILES	Percent Effect [%]
CCOc1ccc(CN2C(=O)CC(C)(C)C2=O)nc1	-21.77
Cc1ccc(C)c(OC2CCN(C(=O)CNc3ccccc3Cl)CC2)c1	209.6
N#Cc1ccc(SCCC(=O)N(Cc2cccnc2)C2CC2)cc1	-7.889
Cc1cc(NCC2(O)CCOCC2)nc2ccccc12	15.38
Cc1ccc(-c2ccnc(NC(C)c3n[nH]c(=O)[nH]3)n2)c(C)n1 (stereo unspecified)	6.558
COc1ccc(N)c(N2CCN(C(C)=O)CC2)n1	-3.558
Cc1cc(C)nc(Nc2nccnc2C2CCCN(C(C)C)C2)n1 (stereo unspecified)	76.04
O=C1CC(c2ccccc2)c2cnn(C3CCCC3)c2N1 (stereo unspecified)	5.906
CN(C)C(=O)N1CCC2(CCC(C(=O)N3CCCC3)O2)CC1 (stereo unspecified)	-25.65
FC(F)Oc1ccc(CN2CCOC3(CCOCC3)C2)cc1Cl	7.261
CCc1[nH]c2c(CNc3cc(C)nc(NC)n3)cc(C)cc2c1C	7.086
O=C(O)C(F)(F)F.O=C(c1c[nH]cn1)N1CCOCC2(C1)CN(c1ccccc1)C(=O)CO2 (stereo unspecified)	97.27
O=C(NCc1nnc2n1CCCC2)N1CCc2sccc2C1	127.9
O=C(CCS(=O)(=O)C1CCCC1)N1CCC(O)(C(F)(F)F)C1 (stereo unspecified)	-5.456
O=C(O)C(F)(F)F.O=C1N(Cc2ccncc2)CCC12CCCN(c1ncc(F)cn1)C2 (stereo unspecified)	97.96
COCC1(CNC(=O)[C@@]23CNC[C@@H]2CN(C2CCCC2)C3)CC1	-67.22
COc1cc(C(=O)N2CCCC(n3cncn3)C2)ccc1C (stereo unspecified)	123.7
CCc1nc(CNCC2(C(N)=O)CCOCC2)cs1	1.973
Cc1nc(C)n(CC2CN(Cc3cccs3)Cc3nccn3C2)n1.O=C(O)C(F)(F)F (stereo unspecified)	12.7
CC1(C)OC(=O)N(CCOc2ccc(F)cc2)C1=O	112.1
O=C1CO[C@H]2CN(S(=O)(=O)c3ccccc3)C[C@H]2N1c1ccccc1	-3.468
Cc1cc(C)n(C2CCCN(C(=O)CCc3nccs3)C2)n1 (stereo unspecified)	95.16
Cc1cccc(CNC[C@H]2COCc3nc4cccnc4n32)n1	-11.24
CCS(=O)(=O)N1CCOC2(COCCN(C(C)=O)C2)C1 (stereo unspecified)	-3.912

SMILES	Percent Effect [%]
COC1COC2(CCN(CC3CC3)CC2)C1.O=C(O)C(F)(F)F (stereo unspecified)	95.93
CC(C)(C)[S+]([O-])CCNC(=O)c1ccc(Cl)c2cccnc12 (stereo unspecified)	-0.5335
CS(=O)(=O)NC[C@H]1OC[C@@H](NC2CCC(F)(F)CC2)[C@@H]1O	-4.949
CCn1cc(CN2CCC(c3ccncc3)CC2)cc1C#N	18.43
COc1cccc(CN(C)C(=O)c2csc(-c3nnc[nH]3)n2)c1	94.98
CC(=O)N(Cc1noc(C2CC2)n1)C1CCN(Cc2ccncc2)C1 (stereo unspecified)	0.6841
COCCOc1ccc(NC(=O)N(CCCO)CC(C)(C)C)cn1	7.116
Cc1nc(N2CCCC2)ncc1-c1cc(O)nc(N2CCCC2)n1	3.993
Nc1ncccc1CN1C[C@@H](C(=O)O)[C@H](c2cccc(F)c2)C1	-4.464
O=C(NC1CCCC1)O[C@H]1COCCN(c2nc3ccccc3o2)C1	-4.12
CS(=O)(=O)NCc1cc2n(n1)CCCN(Cc1ccc(Cl)s1)C2	7.385
COCC(=O)N1CCCC(c2nc(N(C)C)ncc2-c2ccccc2)C1 (stereo unspecified)	96.39
O=C(O)C(F)(F)F.O=C(c1ccccn1)N1CCOC2(COCCN(Cc3cc[nH]n3)C2)C1 (stereo unspecified)	-2.383
C[C@@H]1C[C@H]2CN(C(=O)C3=CCCC3)C[C@H]2O1	-41.87
CCc1nc2n(n1)CCCC2Nc1nc(C2CC2)ns1 (stereo unspecified)	8.759
CCS(=O)(=O)N1CC[C@@H]2[C@H](COCC3CC3)CN(C)C(=O)[C@@H]2CC1	34.67
N#Cc1cc(Cl)ccc1N1CCOC(C(N)=O)C1 (stereo unspecified)	-16.78
Cc1oncc1C(=O)N1CCC2(CCN(Cc3ccccn3)C2=O)C1 (stereo unspecified)	-15.28
CC(=O)N1CCN(c2ccccc2CNc2cncc(C)c2)CC1	-7.391
CCC(C)CN1CCC(n2cc(C3CCCC3)nn2)CC1 (stereo unspecified)	-13.12
CCn1cc(CNC(=O)CCc2nnc(-c3ccc(C)s3)o2)cn1	1.856
Cc1cc(OCC(=O)N2CCCC(c3ccn[nH]3)C2)no1 (stereo unspecified)	1.786
c1csc(-c2nc(CN3CCN(c4cnccn4)CC3)co2)c1	-1.577
CS(=O)(=O)NC[C@]12COC[C@H]1CN(C(=O)C1CC=CC1)C2	99.92

SMILES	Percent Effect [%]
O=S(=O)(CCNCc1cccc2c1OCCO2)N1CCOCC1	-15.52
Cc1n[nH]c(C)c1Sc1ccccc1NC(=O)N1CCOCC1	-5.626
CC(C)NC(=O)CN(C)C1CCN(c2ccc(Cl)cn2)CC1	-2.588
CC(C)Nc1nc2c(cc1C(=O)NCC1CC1)CCN(CC1CC1)CC2.O=C(O)C(F)(F)F.O=C(O)C(F)(F)F	-7.491
CN(CC(F)(F)F)C(=O)CNC(=O)N1CCC(N2CCCC2)C1 (stereo unspecified)	94.48
Cc1nccn1C1(C(=O)O)CCN(Cc2ccc3occc3c2)CC1	-3.386
COCC(=O)NC(c1ccc(Cl)cc1)c1noc(C)n1 (stereo unspecified)	10.23
COc1cc(CNC2CCN(c3ccccc3)C2)cc(OC)c1OC (stereo unspecified)	0.4794
O=C(NC1CCCN(c2ccccc2F)C1)c1ccon1 (stereo unspecified)	18.57
Cc1ccc(-c2nc(CN3CCCC(Cn4cncn4)C3)co2)cc1 (stereo unspecified)	142.7
O=C(O)C(F)(F)F.O=C([C@H]1C[C@H]2OCC[C@H]2N(CC2CCOCC2)C1)N1CCCC1	10.32
O=C(c1ccc(Cl)o1)N1CCCN(Cc2cscn2)CC1	4.253
O=C(O)c1cccc(CC2CCN(c3cnccn3)CC2)c1	-21.8
Fc1cccc(Oc2ccc(CNCC3CNc4ccnn4C3)cn2)c1 (stereo unspecified)	5.815
OC1(CN2CCCC2)COCCN(c2ncnc3[nH]cnc23)C1 (stereo unspecified)	9.273
O=C(C1CCCC1)N1CC2(CCN(C3COC3)CC2)Cc2ccccc21	95.07
Cl.Cn1ccnc1CNC(=O)c1cnc(C2CCNCC2)cn1	74.03
CCc1nc(CCNC(=O)NC2CCSCC2)cs1	5.983
O=C(NCCNc1ncccn1)NCCSC(F)(F)F	-9.16
Cn1ccnc1CN1CCC2(CCCN2c2ncccn2)CC1.O=C(O)C(F)(F)F	-8.541
CCN(CC)C(=O)Cc1csc(C(C)C)n1	-7.822
CN(Cc1csc(-c2ccccc2)n1)C(=O)CCn1ccccc1=O	-32.35
CN(C)C(=O)COC1COC2(CCN(CC3CC3)CC2)C1.O=C(O)C(F)(F)F (stereo unspecified)	-29.66
O=C(CN1CCOCC1)N1CCC2(CCCN(C3CCOCC3)C2=O)C1 (stereo unspecified)	102.1
